Laboratory results taken from ChEMBL document CHEMBL3988442, “University of Dundee, Small-Polar-MMV Screening Library” (2021).
The campaign covered roughly 53,000 compounds. About 900 (1.7%) showed an effect of 50% or more. This is one part of a sample in which strong results are shown more often than they occur.

These molecules were tested on Mycobacterium tuberculosis (assay: Cornell - Phenotypic assay to identify agents that inhibit growth of Mycobacterium tuberculosis). Conditions: 10 mM as filed; unlikely as a test dose.
Type: functional
Parameters: scale not given: direction of the effect not stated beside the values
For `CCn1c(C)cc(C(=O)N2CCC(Nc3cccnn3)CC2)c1C`, the “Percent Effect” value was 7.118%. `CCOCCN1CCN(CCc2nc3ccccc3c(=O)[nH]2)CC1` was tested, and the “Percent Effect” value was 106.8%. `CN1CCc2nnc(C3CCCN3S(=O)(=O)c3ccc(F)cc3)n2CC1` (stereo not given) was tested, and the “Percent Effect” value was 59.34%. For `CCC(=O)N1CCC(c2cc(Nc3ncccn3)nc(C)n2)C1` (stereo not given), the “Percent Effect” value was -34.07%. For `CN(C)c1cc2c(nn1)CCN(C(=O)C1Cc3ccccc3S1)C2` (stereo not given), the “Percent Effect” value was 54.31%. With `Nc1ncc(-c2ccc(NC(=O)[C@@H]3CCCCN3)cc2)cn1` the “Percent Effect” value was -8.73%. `Cc1nc(C2CCCNC2)cc(N(C)CCc2ccccc2)n1` (stereo not given) was tested, and the “Percent Effect” value was 0.6184%. For `CN(C)Cc1cc(=O)n2c(n1)CN(C(=O)c1ccc[nH]1)CCC2.O=C(O)C(F)(F)F`, the “Percent Effect” value was -35.4%. With `CCc1nnc2sc(-c3cc(C(C)C)n[nH]3)nn12` the “Percent Effect” value was -59.74%. With `NC(=O)NC(=O)CCN(Cc1ccccc1)CC1CCOCC1` the “Percent Effect” value was 53.84%. For `CCOCC1CN(C(=O)c2ccnnc2)Cc2cnn(CC)c21.O=C(O)C(F)(F)F` (stereo not given), the “Percent Effect” value was 10.27%. With `CC(C)c1nn(C)c(N(C)C)c1CNCC(O)COc1ccccc1` (stereo not given) the “Percent Effect” value was 51.29%. `CN(C)C(=O)CN1CCCC(c2nccnc2-c2cccc(Cl)c2)C1` (stereo not given) was tested, and the “Percent Effect” value was 27.94%. With `COc1ccc(CN2CCC3(CC(C(=O)NCC(C)C)=NO3)C2)cc1` (stereo not given) the “Percent Effect” value was 19.34%. With `CC(C)C(=O)NCCCNC(=O)Nc1cc(-c2ccccc2)ns1` the “Percent Effect” value was 30.68%. With `Cc1n[nH]/c(=N\C(=O)c2c3c(nc4onc(C)c24)CCC3)s1` the “Percent Effect” value was 20.11%. With `COc1ccc(-c2cc(C(=O)N3N=C(C)CC3(O)C(F)(F)F)[nH]n2)cc1` (stereo not given) the “Percent Effect” value was -4.762%. For `Cn1cc(CN2CCC(c3cc(COc4ccc(Cl)cc4)[nH]n3)C2)cn1` (stereo not given), the “Percent Effect” value was 8.733%. For `COC(=O)[C@]12CNC[C@H]1CN(Cc1nc(C)c[nH]1)C2`, the “Percent Effect” value was -13.35%. For `Fc1cnc(N2CCO[C@H]3[C@H](OCC4CCOCC4)CC[C@@H]32)nc1.O=C(O)C(F)(F)F`, the “Percent Effect” value was -12.23%. In the case of `Fc1ccccc1-c1nccnc1C1CCCNC1` (stereo not given), the “Percent Effect” value is reported as 6.685%. For `Cc1cc(OCC(=O)NS(=O)(=O)c2c(C)noc2C)ccc1Cl`, the “Percent Effect” value was 39.96%. For `CCOCCCn1c(NC(=O)c2cnn(C)c2)nc2ccccc21`, the “Percent Effect” value was 87.33%. In the case of `CC1CCN(C(=O)C2CC(=O)N(c3cnn(C(C)C)c3)C2)CC1` (stereo not given), the “Percent Effect” value is reported as -3.187%. In the case of `Cc1cccc(C(=O)NCCNS(=O)(=O)c2cccs2)c1C`, the “Percent Effect” value is reported as 27.49%. With `Cc1ccc(C)c(S(=O)(=O)NCCNc2ccc(-n3cccc3)nn2)c1` the “Percent Effect” value was 29.41%. With `Cc1nc(-c2ccncc2)ncc1C(C)NC(=O)Cn1ccccc1=O` (stereo not given) the “Percent Effect” value was -23.83%. With `Cc1ccc(-c2noc(C3CCN3C(=O)c3cc[nH]n3)n2)s1` (stereo not given) the “Percent Effect” value was 52.32%. For `CC(C)n1ccc(-c2cc(C(=O)NC3CC3)c3ccccn23)n1`, the “Percent Effect” value was -20.13%. In the case of `NC1(c2nc(-c3cccs3)cc(=O)[nH]2)CCCC1`, the “Percent Effect” value is reported as -47.24%. In the case of `CC(C(N)=O)n1nc(-c2cccs2)cc(N)c1=O` (stereo not given), the “Percent Effect” value is reported as -30.4%. `CC(=O)N1CC[C@@H]2O[C@@H](COCC(=O)N3CCCC3)CC[C@@H]21` was tested, and the “Percent Effect” value was -45.3%. For `CNc1ccc(C2CN(c3cc(C)ncn3)CCO2)nc1` (stereo not given), the “Percent Effect” value was 34.11%. For `C=C(C)COc1ccccc1C(=O)NCc1nc(C)cc(=O)[nH]1`, the “Percent Effect” value was 11.83%. With `COc1ccc(Oc2cncc(C3CCCN3C(C)=O)n2)cc1` (stereo not given) the “Percent Effect” value was -6.062%. With `O=C(NCCNC(=O)c1scnc1Cl)c1ccccc1Cl` the “Percent Effect” value was 2.223%. In the case of `CN(Cc1c(F)cccc1Cl)C(=O)Cn1cnc(C#N)n1`, the “Percent Effect” value is reported as 14.48%. For `O=C(C[S+]([O-])Cc1csc(C2CCCC2)n1)NC1CCCC1` (stereo not given), the “Percent Effect” value was 8.301%. With `CC(C)N1CCC(CNCc2c[nH]nc2C(C)(C)C)C1` (stereo not given) the “Percent Effect” value was 7.799%. In the case of `COc1nccnc1-c1cc(NC2CCCC2)nc2[nH]ccc12`, the “Percent Effect” value is reported as 101.6%. In the case of `O=C1NC2(CCN(CCc3ccccc3)CC2)CC1c1ccccc1` (stereo not given), the “Percent Effect” value is reported as 19.15%. With `CN(Cc1ccncn1)c1nccc(CCC(F)(F)F)n1` the “Percent Effect” value was -20.7%. With `CN1CCCC(c2cncc(-c3cccc(C(F)(F)F)c3)n2)C1` (stereo not given) the “Percent Effect” value was 51.88%. For `CS(=O)(=O)N[C@H]1CCO[C@]2(CCN(C(=O)c3ccccn3)C2)C1.O=C(O)C(F)(F)F`, the “Percent Effect” value was 4.539%. `O=C(NCc1ccnc(OCC2CC2)c1)C1COc2ccccc2O1` (stereo not given) was tested, and the “Percent Effect” value was 12.77%. With `COc1ccnc(N2CCc3ccc(OC(F)F)cc3C2)n1` the “Percent Effect” value was 105.8%. With `Cc1ncc(-c2ccnc(NCCc3ccc(F)cc3)n2)c(=O)[nH]1` the “Percent Effect” value was -5.112%. In the case of `CN(Cc1ccsc1)C(=O)Cn1c(CS(C)(=O)=O)nc2ccccc21`, the “Percent Effect” value is reported as 17.82%. For `O=C1CO[C@H]2CN(Cc3cccc4[nH]ccc34)C[C@@H]2N1C1CCOCC1`, the “Percent Effect” value was 103.3%. For `Cc1cccc(CN2C[C@@H]3CN(C(=O)NC(C)C)C[C@@H]3C2=O)n1.O=C(O)C(F)(F)F`, the “Percent Effect” value was 25.36%. `c1ccc(C(NCc2nnc(-c3ccco3)o2)C2CCC2)cc1` (stereo not given) was tested, and the “Percent Effect” value was 14.05%. With `CN1N=C(C(=O)N2CCCCC2)S(=O)(=O)c2ccccc21` the “Percent Effect” value was -10.66%. With `CCN(Cc1nc(Cc2ccccc2)no1)C1CC1` the “Percent Effect” value was -4.646%. In the case of `Cc1cc(C)n(CC(=O)N2CCCCC2CCN2CCCC2=O)c(=O)n1` (stereo not given), the “Percent Effect” value is reported as 8.917%. With `O=C(Cn1ccc2c(Cl)cccc21)Nc1nc[nH]n1` the “Percent Effect” value was 5.076%. In the case of `CN(C)c1ncc(-c2cc(C(=O)O)n(CC3CC3)c2)cn1`, the “Percent Effect” value is reported as 80.35%. In the case of `Cc1nccc(CC2COCCN(c3cnccn3)C2)n1` (stereo not given), the “Percent Effect” value is reported as -7.582%. In the case of `Fc1cc(Cl)cnc1N1CCCC(c2nccn2Cc2ccccn2)C1` (stereo not given), the “Percent Effect” value is reported as 15.7%. `O=C(O)CC(O)(CC(=O)O)C(=O)O.c1ccc([C@@H]2CN(Cc3cccnc3)C[C@H]2c2cc[nH]n2)cc1` was tested, and the “Percent Effect” value was 51.47%. With `CC1(C(=O)NC2CCCC2)CCCN(c2cnccn2)C1` (stereo not given) the “Percent Effect” value was 15.8%. In the case of `CC(C)c1cc(C(=O)NCC2CCCN(c3ncccn3)C2)n(C)n1` (stereo not given), the “Percent Effect” value is reported as 10.83%. With `CCSCC(C)NCc1nc(-c2cccnc2)no1` (stereo not given) the “Percent Effect” value was -14.24%. `O=C(c1cscn1)N1CC[C@H]2[C@@H]1CCC(=O)N2c1ccccc1` was tested, and the “Percent Effect” value was 102.6%. For `Cc1cc(C)n2ncc(CN3C[C@@H](O)[C@H](Oc4ccccc4)C3)c2n1`, the “Percent Effect” value was 0.3545%. With `N#Cc1cccc(OCCN2CCNC(=O)C2c2cccs2)c1` (stereo not given) the “Percent Effect” value was 15.41%.
